# According to PubChem BioAssay (EPA / NIEHS):
# Where “and” joins values, the source holds several entries; their conditions need not be identical. Equal values may be shown once. Records with an inconclusive call do not appear. Calls of active or inactive are those of the source. How the source made its calls, unless noted: active means hit-call score of the fitted dose curve at least 0.9, where 1 is the maximum; inactive means score below 0.9.
# Experiments:
# [1] = CCTE_Mundy_HCI_iCellGluta_NOG_NeuriteLength: CCTE's Neurite Outgrowth Assay in iCellGluta cells for Neurite Length, Mundy Lab (AID 2284318; active means hit-call score of the fitted dose curve at least 0.9, where 1 is the maximum)
# Summary of the method: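 Automated high-content imaging of betaIII-tubulin (Alexa Fluor-488) and Hoechst-stained cells gave neurite length, normalized to the DMSO baseline.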
# [2] = TAMU_PeakParms_SingleDonor1434_Asystole: Texas A&M University (TAMU) 1.5-hr Human Induced Pluripotent Stem Cell (iPSC)-derived Cardiomyocytes Calcium (Ca+2) Flux Assay for Cardiotoxicity: Asystole (quiescence of beating) (AID 2284328; active means hit-call score of the fitted dose curve at least 0.9, where 1 is the maximum)
# Summary of the method: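 Donor 1434 iPSC-cardiomyocytes exposed 90 min at 37C, 5% CO2, to 0.2, 1, 10 and 100 uM in 0.5% DMSO. Ca2+ dye fluorescence gave average peak frequency; POD is EC95, a 95% beat-rate drop versus controls.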
# [3] = tested on: Brachyury (BRA) Protein Expression, Deisenroth Lab, TBXT (gene 6862); assay: CCTE_Deisenroth_DEVTOX-GLR_legacy_Bra: (Legacy) CCTE's DevTox GLR-Endo Assay Evaluation of Brachyury (BRA) Protein Expression, Deisenroth Lab (AID 2284329)
# Summary of the method: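 Readout: percent Bra+ cells by high-content fluorescence imaging, Bra+ meaning mean intensity 5x BMAD over pluripotent control median. RUES2-GLR cells dosed twice over 48 h differentiation; DMSO-control median subtracted before concentration-response fitting.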
# [4] = CCTE_Deisenroth_DEVTOX-GLR_legacy_CellCount: (Legacy) Viability Assessment in CCTE's DevTox GLR-Endo Assay, Deisenroth Lab (AID 2284331); details: actives raise or lower the signal
# Summary of the method: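 Human pluripotent RUES2-GLR cells differentiated 48 h with two 24-h-interval exposures, 10-point 1 nM–200 uM series, 0.2% DMSO. Fixed nuclei counted by high-content imaging (5 fields/well); bidirectional fit vs DMSO, n≥4.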
# [5] = IUF_NPC1_cytotoxicity_72hr: Cytotoxicity Assessment at 72 hours in the Leibniz Research Institute for Environmental Medicine (IUF) Neural Progenitor Cell Proliferation Assay (NPC1) (AID 2284332; active means hit-call score of the fitted dose curve at least 0.9, where 1 is the maximum;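 further: rising LDH signal means more cytotoxicity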)
# Summary of the method: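 Cytotoxicity by LDH membrane-integrity assay on medium supernatants, fluorescence via resazurin reduction, after 3-day single exposure of primary hNPC spheres at 37C, pH 7.2-7.6 with growth factors. Fitted upward against baseline.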
# [6] = tested on: SRY-box transcription factor 17 (SOX17) Protein Expression, Deisenroth Lab, SOX17 (gene 64321); assay: CCTE_Deisenroth_DEVTOX-GLR_legacy_Sox17: (Legacy) CCTE's DevTox GLR-Endo Assay Evaluation of SRY-box transcription factor 17 (SOX17) Protein Expression, Deisenroth Lab (AID 2284341); details: actives raise or lower the signal
# Summary of the method: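 RUES2-GLR human pluripotent cells differentiated toward endoderm for 48 h, dosed twice at 24 h intervals (1 nM–200 uM, 10 points). Imaging gives % SOX17+ cells (intensity >5x BMAD above pluripotent control median); bidirectional fit versus 0.2% DMSO.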
# [7] = tested on: SRY-box transcription factor 2 (SOX2) Protein Expression, Deisenroth Lab, SOX2 (gene 6657); assay: CCTE_Deisenroth_DEVTOX-GLR_legacy_Sox2: (Legacy) CCTE's DevTox GLR-Endo Assay Evaluation of SRY-box transcription factor 2 (SOX2) Protein Expression, Deisenroth Lab (AID 2284346)
# Summary of the method: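 Read-out: fraction of Sox2+ cells by high-content fluorescence imaging of fixed RUES2-GLR cells after 48 h differentiation with two 24 h-spaced exposures. Positivity cutoff 5x BMAD above endoderm control median; 0.2% DMSO median subtracted.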
# TTR (gene 7276) = assay: CCTE_GLTED_hTTR_0.5uM: CCTE's human Transthyretin (hTTR) Inhibition Assay, with 0.5uM TTR, Great Lakes Toxicology and Ecology Division (GLTED) Lab (AID 2284320)
# Summary of the method: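 Probe (ANSA) displacement from 0.5 uM human transthyretin was followed by fluorescence (ex 380, em 475) after a 2 h incubation with chemical. Activity was scored as signal loss and fitted positively relative to DMSO.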
# IYD (gene 389434) = assay: CCTE_GLTED_hIYD: CCTE's human Iodotyrosine Deiodinase (xIYD) Inhibition Assay, Great Lakes Toxicology and Ecology Division (GLTED) Lab (AID 2284317; active means hit-call score of the fitted dose curve at least 0.9, where 1 is the maximum;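 further: cell-free human IYD enzyme made in baculovirus insect cells; iodide freed from monoiodotyrosine measured by cerium arsenite color change at 420 nm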)
# Summary of the method: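 In the IYD assay, iodide released from MIT by insect-cell-expressed human enzyme was quantified after 3 h via Sandell-Kolthoff rate at 420 nm, with plate-wise normalization to MNT and solvent controls.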
# [8] = CCTE_Mundy_HCI_iCellGluta_NOG_NeuriteCount: CCTE's Neurite Outgrowth Assay in iCellGluta cells for Neurite Count, Mundy Lab (AID 2284342; active means hit-call score of the fitted dose curve at least 0.9, where 1 is the maximum;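 further: chemical exposure about 48 hours starting 2 hours after plating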)
# SERPINA7 (gene 6906) = assay: CCTE_GLTED_hTBG: CCTE's human Thyroxine-binding Globulin (TBG) Inhibition Assay, Great Lakes Toxicology and Ecology Division (GLTED) Lab (AID 2284343; active means hit-call score of the fitted dose curve at least 0.9, where 1 is the maximum;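 further: active chemicals lower fluorescence versus DMSO baseline by displacing probe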)
# Summary of the method: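 Cell-free displacement of the fluorescent probe ANSA from human thyroxine-binding globulin after 2 h exposure. Read-out at ex 380/em 475 nm; DMSO baseline.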
# [9] = Tanguay_ZF_120hpf_MO24: Oregon State University Tanguay Lab 24 Hour Post-fertilization zebrafish Assay for Mortality (AID 2284389)
# Summary of the method: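 Embryo death at 24 hpf was recorded as present or absent in Tropical 5D zebrafish, dechorionated at 4 hpf and dosed statically from 6 hpf (28C, 0.64% DMSO); 5 uM trimethyltin chloride served as positive control.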
# [10] = CCTE_Deisenroth_5AR_NBTE_donor: CCTE's 5alpha-reductase NanoBRET Target Engagement Assay […], Deisenroth Lab (AID 2284319); details: actives raise or lower the signal
# Summary of the method: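 HEK293T cells transiently expressing SRD5A2-NanoLuc, exposed 5 h to chemicals (8 points, 10 nM - 29.9 uM), with testosterone tracer for the final 2 h. Donor luminescence at 460 nm read after Nano-Glo substrate plus extracellular NanoLuc inhibitor; bidirectional fit versus DMSO.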
# [11] = CCTE_Deisenroth_5AR_NBTE_acceptor: CCTE's 5alpha-reductase NanoBRET Target Engagement Assay - Autofluorescence Screen, Deisenroth Lab (AID 2284321); details: actives raise or lower the signal;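 further: compound fluorescence in the acceptor channel under 460 nm excitation flags autofluorescence artifacts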
# Summary of the method: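 Using three independent plate-reader runs, nominal 100 uM chemicals were checked for intrinsic fluorescence (ex 460 nm). DMSO defined the baseline for bidirectional fitting.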
# SRD5A2 (gene 6716) = assay: CCTE_Deisenroth_5AR_NBTE_ratio: CCTE's 5alpha-reductase NanoBRET Target Engagement Assay - Ratio, Deisenroth Lab (AID 2284322); details: actives raise or lower the signal
# Summary of the method: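 HEK293T cells transiently expressing an SRD5A2-NanoLuc fusion (20 h post-transfection) were exposed to test chemical (10 nM - 29.9 uM, 8 points) for 3 h, then testosterone tracer for a further 2 h. Acceptor/donor BRET ratio was fitted bidirectionally against DMSO baseline.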
smiles,measurement,setting,value
O=C1NS(=O)(=O)c2ccccc21,outcome,[1],inactive
same,outcome,[2],inactive
same,outcome,[3],inactive
same,outcome,[4],inactive
same,outcome,[5],inactive
same,outcome,[6],inactive
same,outcome,[7],inactive
O=C(O)CCC(F)(F)C(F)(F)C(F)(F)C(F)(F)C(F)(F)C(F)(F)F,AC50,TTR (gene 7276),3.66 µM (active)
O=P(O)(O)CCC(F)(F)C(F)(F)C(F)(F)C(F)(F)C(F)(F)C(F)(F)C(F)(F)C(F)(F)F,outcome,IYD (gene 389434),inactive
same,outcome,[1],inactive
same,AC50,TTR (gene 7276),2.24 µM (active)
same,outcome,[8],inactive
same,AC50,SERPINA7 (gene 6906),95.6 µM (active)
same,outcome,[9],inactive
CCCCCCCCCCCC,AC50,IYD (gene 389434),38.4 µM (active)
same,outcome,[10],inactive
same,outcome,[11],inactive
same,outcome,SRD5A2 (gene 6716),inactive
Cc1cc(Cc2cc(C)cc(C(C)(C)C)c2O)c(O)c(C(C)(C)C)c1,AC50,IYD (gene 389434),24.2 µM (active)
same,AC50,SERPINA7 (gene 6906),2.6 µM (active)
CC(=O)Nc1ccc(O)cc1,outcome,[2],inactive
same,outcome,[3],inactive
same,outcome,[4],inactive
same,outcome,[5],inactive
same,outcome,[6],inactive
same,outcome,[7],inactive
O=C(O)C(F)(F)OC(F)(F)C(F)(F)OC(F)(F)C(F)(F)OC(F)(F)C(F)(F)C(F)(F)C(F)(F)F,AC50,IYD (gene 389434),93.2 µM (active)
same,AC50,TTR (gene 7276),1.11 µM (active)
same,AC50,SERPINA7 (gene 6906),20.8 µM (active)
same,outcome,[9],inactive
CCCCc1oc2ccccc2c1C(=O)c1cc(I)c(OCCN(CC)CC)c(I)c1,outcome,[10],inactive
same,outcome,[11],inactive
same,outcome,SRD5A2 (gene 6716),inactive
same,AC50,[3],19.8 µM (active)
same,AC50,[4],18.2 µM (active)
same,AC50,[6],20.8 µM (active)
same,AC50,[7],29.9 µM (active)
O=C(Nc1ccc(Cl)c(Cl)c1)c1cc(Cl)cc(Cl)c1O,AC50,IYD (gene 389434),77.4 µM (active)
Oc1c(Cl)cc(Cl)cc1Sc1cc(Cl)cc(Cl)c1O,AC50,IYD (gene 389434),56.9 µM (active) and 88.2 µM (active) and 100 µM (active)
CCCCCCCCCCCCOS(=O)(=O)O,AC50,[10],50 µM (active)
same,AC50,[11],44.8 µM (active)
same,AC50,SRD5A2 (gene 6716),83.9 µM (active)
O=C(c1ccccc1)c1ccccc1,AC50,SERPINA7 (gene 6906),40.2 µM (active)
O=C1OC2(c3ccccc31)c1cc(I)c(O)c(I)c1Oc1c2cc(I)c(O)c1I,AC50,[10],2.23 µM (active)
same,AC50,[11],1.79 µM (active)
same,AC50,SRD5A2 (gene 6716),6 µM (active)
COc1cc([N+](=O)[O-])ccc1N,outcome,[10],inactive
same,outcome,[11],inactive
same,AC50,SRD5A2 (gene 6716),50 µM (active)
same,AC50,SERPINA7 (gene 6906),37 µM (active)
